Compound activity as filed in PubChem.
Hits are enriched below; roughly 7.5% of the tested compounds scored in any of these assays.
FLuc modulator: counter-screen for miR-21 project: firefly luciferase inhibitors or activators | 360,000 tested, 6.9% active | Potency, µM (highest dose often 57.5 µM), hits mostly inhibitors | purified FLuc, Km substrates, luminescence inhibition | AID 588342; note: nearly all actives have a fitted effect of over 55% in size
Target sequence (P08659 whole entry, looked up): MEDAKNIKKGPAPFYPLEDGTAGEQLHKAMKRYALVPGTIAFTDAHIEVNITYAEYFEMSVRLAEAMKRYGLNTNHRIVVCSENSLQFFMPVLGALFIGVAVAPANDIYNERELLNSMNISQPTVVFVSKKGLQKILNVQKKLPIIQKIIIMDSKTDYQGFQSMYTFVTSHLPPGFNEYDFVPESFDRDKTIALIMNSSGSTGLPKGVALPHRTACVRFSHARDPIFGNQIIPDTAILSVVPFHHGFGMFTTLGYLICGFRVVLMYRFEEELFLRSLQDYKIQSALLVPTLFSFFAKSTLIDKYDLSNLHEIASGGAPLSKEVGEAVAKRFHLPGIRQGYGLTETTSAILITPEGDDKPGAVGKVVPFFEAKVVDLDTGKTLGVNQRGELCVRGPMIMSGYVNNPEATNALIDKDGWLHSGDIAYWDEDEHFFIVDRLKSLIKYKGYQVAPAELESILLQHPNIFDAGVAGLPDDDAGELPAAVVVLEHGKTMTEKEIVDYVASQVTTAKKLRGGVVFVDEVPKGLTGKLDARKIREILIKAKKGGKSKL
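Biochemical qHTS of compounds, final roughly 60 µM downward over six points, against 10 nM purified firefly luciferase using Km concentrations of substrates (10 uM D-luciferin, 10 uM ATP) in Tris acetate pH 7.5 buffer; luminescence output.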
ELG1 genotoxic: inducers of genotoxicity in HEK293T ELG1-luciferase cells. HEK293T ELG1-luciferase reporter, luminescence, 16 h. Potency, µM (titrated, usually from 46 µM), hits mostly activators. 330,000 tested, 1.3% active. AID 504466; note: nearly all actives have a fitted effect of over 60% in size
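Genotoxicity was scored as increased ELG1-luciferase reporter signal, measured by ONE-Glo luminescence (30 min, room temperature). Compound or vehicle exposure of the HEK293T reporter cells lasted 16 hr at 37°C.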
SMN2 splice enh: enhancers of SMN2 splice variant expression | 210,000 tested, 2.8% active | HEK293 SMN2-luciferase splicing reporter, luminescence, 30-36 h | Potency, µM (top dose mostly 46.1 µM), most hits filed as activators; note: nearly all actives have a fitted effect of over 55% in size
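qHTS luciferase splicing reporter: luminescence rises when SMN2 exon 7 is included in transfected HEK293 cells. Compound exposure lasted 30-36 h at 37C, with 4.5 mM final sodium butyrate as control, followed by a ONE-Glo read.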
KinaseGlo FLuc: Kinase-Glo luciferase inhibition (counter-screen) | Kinase-Glo luciferase, ATP luminescence, 8 min | Potency, µM (top dose mostly 38.3 µM), usual class: inhibitors | 200,000 tested, 0.28% active; note: nearly all actives have a fitted effect of over 60% in size
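Compound is pinned into ATP-containing buffer (10 uM ATP, imidazole pH 7.2, 7 mM MgCl2). Kinase-Glo luciferase reagent is then added. Light output is recorded following an 8-min room-temperature incubation.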
Rab9 prom act: activators of Rab9 promoter; Huh7 Rab9 promoter-luciferase reporter, luminescence, 24 h; Potency, µM (doses to about 9.22 µM), hits mostly activators; 320,000 tested, 2.8% active; note: nearly all actives have a fitted effect of over 60% in size
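Luciferase signal after 10 min detection reagent at ambient indicates Rab9 promoter upregulation; stably transfected Huh7 cells were treated 24 h with compound in DMSO at 37 °C, 5% CO2.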
NPC1 promoter act: NPC1 promoter activation; 320,000 tested, 2.4% active; Potency, µM (highest dose often 9.22 µM), actives largely listed as activators; Huh7 NPC1 promoter luciferase reporter, 24 h; note: nearly all actives have a fitted effect of over 60% in size
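Quantitative HTS used a cell-based reporter: Huh7 cells stably bearing the NPC1 promoter upstream of luciferase were treated with compounds for 24 h, and promoter activation was read as luminescence.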
Numbers stand for hits; 0 = inactive; ? = inconclusive; - = not tested or not shown. Calls come from the whole dose curve; as a rule, active = well fitted curve in the direction sought with a large enough effect; inconclusive = small, poorly fitted or top-dose-only effect, or another doubt; inactive = no such curve, though single readings can be large; an effect the other way counts as inactive or inconclusive.

SMILES | FLuc modulator | ELG1 genotoxic | SMN2 splice enh | KinaseGlo FLuc | Rab9 prom act | NPC1 promoter act
Cc1cccc(N(O)C(=O)Nc2cccc(Cl)c2)c1 | 16.9µM | ? | - | - | 0 | 0
CCOC(=O)Cc1csc(NC(=O)/C=C/c2ccco2)n1 | 10.7µM | 0 | - | - | 0 | 0
O=C(/C=C/c1ccco1)c1cccnc1 | 0 | 0 | - | - | 0 | 0
O=C(COc1ccc(/C=N/NC(=O)C(=O)N2CCCCCC2)cc1)Nc1ccccc1Cl | 0 | 0 | 0 | 0 | 0 | 0
Cc1cccc(CNC(=O)C2CCC(CNS(=O)(=O)c3ccc4c(c3)CCCC(=O)N4)CC2)c1 (stereo not given) | 0 | - | - | - | - | -
COc1ccc(-c2cc(C(=O)Nc3ccc(C)c(N)c3)c3ccccc3n2)cc1 | 5.4µM | 0 | - | - | 0 | 0
CC(=O)Nc1ccc(O)c(-c2nc3ccccc3s2)c1 | ? | ? | 0 | 0 | ? | 0
C/C(=N\NC(=O)c1nn(C)cc1Br)c1cccc(NC(=O)c2ccncc2)c1 | 12µM | 0 | 0 | 0 | 0 | 0
CN(C(=O)COC(=O)c1cccnc1Nc1ccccc1F)C1CCS(=O)(=O)C1 (stereo not given) | 0 | 0 | 0 | 0 | 0 | 0
COc1ccc(/C=N/c2nc3ccccc3n2C)cc1OC | 0.76µM | 0 | 0 | ? | 0 | 0
N#CCCCCN1CCCC1 | 0 | 0 | - | - | 0 | 0
O=C(NCCc1ccccc1)c1ccccc1NC(=O)C1CCCCC1C(=O)O (stereo not given) | ? | ? | 11.2µM | 0 | 2µM | ?
c1coc(CNc2nc3ccccc3s2)c1 | 7.6µM | ? | - | - | ? | 1.6µM
Cc1nc(-c2ccccc2)cc(=O)[nH]1 | 0 | 0 | 0 | 0 | 0 | 0
Cc1ccc(-c2nc(C)c(CCNS(=O)(=O)c3ccc(F)c(C(F)(F)F)c3)s2)cc1 | 0 | - | - | - | - | -
O=c1oc2c(CN3CCN(CCO)CC3)c(O)ccc2cc1-c1ccccc1 | 0 | - | - | - | - | -
COCCOC(=O)c1c(C)oc2c1cc(NS(=O)(=O)c1ccc(Cl)c(C)c1)c1ccccc12 | ? | - | 0 | - | - | -
CC(=O)Cn1nnc2sc(-c3ccccc3)cc2c1=O | ? | ? | 14µM | 0 | ? | ?
CC1CCc2c(C(=O)Nc3ccccn3)csc2C1 (stereo not given) | 2.13µM | ? | - | - | 3.16µM | 3.55µM
COc1ccc(/C=C2\CC/C(=C\c3ccc(OC)cc3OC)C2=O)c(OC)c1 | ? | ? | 0 | 0 | 0 | 0
O=C(Nc1ccc(-n2nncc2-c2ccco2)cc1)c1cc2ccccc2oc1=O | 0 | 0 | 0 | 0 | 0 | 0
CCCCCCN1C=CC(=C2C(=O)c3ccccc3C2=O)C=C1 | 0.21µM | 0.18µM | - | 8.9µM | 0.11µM | ?
CC(C)Oc1ccc(CNC(=O)c2ccc3nc(C(C)C)oc3c2)cc1 | 0 | - | - | - | - | -
CC(NC(=O)c1sc2ccccc2c1Cl)C1CCCO1 (stereo not given) | 9.5µM | ? | 11µM | 0 | ? | ?
O=C1C2C3C=CC(C3)C2C(=O)N1/N=C/c1cn(Cc2ccccc2)c2ccccc12 (stereo not given) | ? | 0 | 0 | 0 | 0 | 0
SMILES | FLuc modulator | ELG1 genotoxic | SMN2 splice enh | KinaseGlo FLuc | Rab9 prom act | NPC1 promoter act
Cc1c2c(nc3ccccc13)CCC(C(C)(C)C)C2 (stereo not given) | 12µM | 0 | ? | 0 | 0 | 0
COc1cccc(OCCCCSc2ncccn2)c1 | ? | ? | 0 | 0 | 0 | 0
COc1cc(Cl)c(C)cc1Nc1nc2ccccc2c2nnc(C)n12 | 0 | - | - | - | - | -
Nn1c(SCc2cn3cc(Cl)ccc3n2)nnc1-c1ccncc1 | 0 | 0 | 0 | 0 | 0 | 0
CCN(CC)c1ccc(NC(=O)C2CCN(S(=O)(=O)c3c(C)noc3/C=C/c3ccccc3F)CC2)c(C)c1 | 0 | - | - | - | - | -
Cc1nc2cc(-c3cccc(F)c3)nn2c(C)c1CCC(=O)Nc1ccccc1C(N)=O | ? | - | 0 | - | - | -
CC1CCN(CCc2nc3cc(NC(=O)COc4ccc(Cl)cc4)ccc3n2C)CC1 | 0 | 0 | - | - | 0 | 0
O=C(Cc1noc2ccccc12)Nc1ccccn1 | ? | 0 | 10µM | 0 | ? | ?
COc1ccccc1-c1nnc(Nc2nc3c(OC)cccc3s2)o1 | 2.7µM | 0 | 0 | 0 | 0 | 0
O=C(NN/C(=N/S(=O)(=O)c1ccc(Cl)cc1)c1ccccc1)c1ccc(O)cc1 | 15µM | ? | 0 | 0 | 0 | 0
Cc1ccc(S(=O)(=O)N(C)C)cc1NC(=O)Cn1c(CN2CCOCC2)nc2ccccc2c1=O | 0 | 0 | 0 | 0 | 0 | 0
O=C(Nc1nnc(S(=O)(=O)N2CCCCCC2)s1)c1ccccc1F | 16.9µM | 0 | - | - | 0 | 0
